In PubChem BioAssay (NCATS):
Results filed as inconclusive are left out. A number with no mark means an inactive call. Activity calls are given as the source filed them. Calls follow the shape of the dose curve; as a rule, active = well fitted curve in the direction sought with a large enough effect; inconclusive = small, poorly fitted or top-dose-only effect, or another doubt; inactive = no such curve, though single readings can be large; an effect the other way counts as inactive or inconclusive.

Key:
[1] = system: Tov112D; experiment: Primary qHTS to identify gynecologic anti-cancer compounds using libraries of approved drugs and bioactive compounds (AID 1345084); settings: Gynecologic cancer cell panel viability, ATPlite luminescence, 48 h; series mostly up to 57.5 µM; also: nearly all actives have a fitted effect of over 55% in size
Procedure, shortened: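 Cell viability after 48 h drug treatment, ATPlite luminescence readout; five doses.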

[2] = Drug repurposing screens with cells derived from glioblastoma tumor samples (AID 1345199); settings: GBM patient neurospheres viability, ATP luminescence, 48 h; also: nearly all actives have a fitted effect of over 40% in size; also: potency is read from the fitted curve at half-maximal effect
Procedure, shortened: (§1)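 Primary testing used CD133+ neurospheres from four GBM patients, seven concentrations, 48 h exposure and ATP-based viability; confirmation added three slower-growing patient lines.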

[3] = system: astro; experiment: as above; settings: viability, ATP luminescence, 48 h; series mostly up to 45.9 µM
Procedure, shortened: as §1

[4] = at 46.1 µM (top of the series), tumour line C
[5] = at 45.9 µM (top of the series), tumour line B
[6] = at 45.9 µM (top of the series), tumour line D
% is scaled to controls: 0 for no effect and ±100 for the full control effect.

C[C@@]12C[C@@H](c3ccoc3)OC(=O)C1CC[C@]1(C)[C@H]2[C@H]2C=C[C@]1(O)C(=O)O2 (some centres undefined)
Potency [1]: inactive

C[C@]12CC[C@H]3[C@@H]([C@H](O)CC4=CC(=O)CC[C@@]43C)[C@@H]1CC[C@@H]2O
Potency [1]: inactive

Oc1ccc2c3c1O[C@H]1[C@H](N(CCCl)CCCl)CC[C@@]4(O)[C@@H](C2)N(CC2CC2)CC[C@]314
activity change, negative = cytotoxicity [1]: 3.75% [at 11.6 µM]

CC(C)[C@@]1(NC(=O)[C@@H]2C[C@@H]3c4cccc5[nH]cc(c45)C[C@H]3N(C)C2)O[C@@]2(O)[C@@H]3CCCN3C(=O)[C@H](Cc3ccccc3)N2C1=O
activity, negative = cell killing [2, 4]: 9.68% | Potency ([2]; tumour line A): 3.16 µM (active)

CCOc1ccc2c3c1O[C@H]1[C@@H](O)C=C[C@H]4[C@@H](C2)N(C)CC[C@@]341
activity, negative = cell killing [2, 5]: -22.9%

CCc1c(C(=O)C(N)=O)c2c(OCC(=O)OC)cccc2n1Cc1ccccc1
Potency [1]: inactive

COC1=CC(=O)O[C@@H](CCc2ccccc2)C1
Potency [1]: inactive

CC1=CC2/C=C(\C)CCC(O)C3OC(C)(C)OC3CC(=O)OC23C(=O)NC(CC(C)C)C3C1C (centres undefined)
Potency [1]: inactive

C[N+]1([O-])[C@@H]2CC[C@H]1CC(OC(=O)C(CO)c1ccccc1)C2 (some centres undefined)
activity, negative = cell killing ([2]; at 20 µM (top of the series), tumour line C): -19.4% | activity, negative = cell killing ([2]; at 21.2 µM (top of the series), tumour line B): -4.66% | activity, negative = cell killing ([2]; at 21.2 µM (top of the series), tumour line D): -20.9% | activity, negative = cell killing ([2]; at 21.3 µM (top of the series), tumour line A): -44.8% | activity, negative = cell killing [2, 5]: -7.07% | activity, negative = cell killing [2, 6]: 8.25% | activity, negative = cell killing [2, 4]: 21.1% | Potency [3]: inactive

COc1ccc2c3c1O[C@H]1[C@@H](O)C=C[C@H]4[C@@H](C2)NCC[C@@]341
activity, negative = cell killing [2, 5]: -18.4% | activity, negative = cell killing [2, 6]: -17.8% | activity, negative = cell killing [2, 4]: -25.3% | activity, negative = cell killing ([2]; at 99.2 µM (top of the series), tumour line C): 6.81% | activity, negative = cell killing ([2]; at 108 µM (top of the series), tumour line B): -9.55% | activity, negative = cell killing ([2]; at 108 µM (top of the series), tumour line D): -1.54% | Potency [3]: inactive
